From PubChem BioAssay AID1903 (Southern Research Specialized Biocontainment Screening …, 2009)
Values joined by “and” are separate entries in the source; they are usually repeats but may differ in a detail not shown here. Identical values can stand only once. About 1,200 (0.39%) of roughly 310,000 compounds were called active. How the calls were made is not given here. The list is a sample of the results. Results with a measured potency or affinity are listed apart.

The compounds below were run against Large T antigen (Simian virus 40) (UniProt P03070) (assay: SV40 large T antigen inhibitors, biochemical (AID 1903)). Details: SV40 large T antigen ATPase/helicase inhibition assay; at 20 µM; hits give high values.
Sequence of Large T antigen (Simian virus 40) (P03070 whole entry, looked up): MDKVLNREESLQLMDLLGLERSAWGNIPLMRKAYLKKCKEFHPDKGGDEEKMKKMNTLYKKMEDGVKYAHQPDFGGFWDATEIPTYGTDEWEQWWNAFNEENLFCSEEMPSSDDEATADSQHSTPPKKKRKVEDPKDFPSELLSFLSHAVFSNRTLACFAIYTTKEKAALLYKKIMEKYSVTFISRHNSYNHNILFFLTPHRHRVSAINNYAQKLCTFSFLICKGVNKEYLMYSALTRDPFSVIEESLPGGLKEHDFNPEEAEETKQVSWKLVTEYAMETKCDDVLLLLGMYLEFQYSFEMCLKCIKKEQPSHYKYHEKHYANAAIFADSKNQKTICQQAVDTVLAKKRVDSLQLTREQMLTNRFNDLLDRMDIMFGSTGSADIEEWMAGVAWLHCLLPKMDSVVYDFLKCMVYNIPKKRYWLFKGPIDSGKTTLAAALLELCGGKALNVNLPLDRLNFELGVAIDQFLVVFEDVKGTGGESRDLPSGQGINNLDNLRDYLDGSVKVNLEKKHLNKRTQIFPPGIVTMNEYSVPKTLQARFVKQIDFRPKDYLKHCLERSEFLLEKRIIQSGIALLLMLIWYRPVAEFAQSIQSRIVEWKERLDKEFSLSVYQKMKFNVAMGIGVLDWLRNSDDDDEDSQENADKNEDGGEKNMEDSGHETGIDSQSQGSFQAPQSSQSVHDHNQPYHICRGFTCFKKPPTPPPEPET

inhibition, inactive:
O=C(O)c1ccc(C(=O)C(=O)c2ccccc2)cc1 13.3%, Nc1ccc(C(=O)O)cc1 4.17% and 15.4% and 26%, Cc1cc(NC(=O)CCC(=O)N(Cc2ccccc2)C(C(=O)NC2CCCC2)c2ccco2)no1 (stereo not drawn) 10.2%, O=C(CS(=O)CC(=O)Nc1ccccc1-c1ccccc1)Nc1ccc(F)cc1 (stereo not drawn) 6.05%, Cc1ccc(Cn2c(=O)c3ccccc3n3c(CCC(=O)NCCN4CCOCC4)nnc23)cc1 3.95%, Cn1c(/C(C#N)=C/c2ccc(O)cc2)nc2ccccc21 9.77%, Cn1c(/C(C#N)=C/c2cccc(O)c2)nc2ccccc21 12.6%, COc1cc(/C=C(\C#N)c2ccccn2)ccc1OCc1ccc(Cl)cc1 12.1%, COc1cc(/C=C(\C#N)c2ccccn2)ccc1OCc1ccccc1 4.85%, O=C(C1CCN(S(=O)(=O)c2cccnc2)CC1)N1CCN(c2cccc(Cl)c2)CC1 3.44%, Cc1ccc2c(NC(=O)C3CC3)c(C)ccc2n1 13.3%, O=C(CCNC(=O)N1CC(=O)Nc2ccccc21)NCc1cccc(Cl)c1 8.76%, O=C(O)c1ccccc1SSc1ccccc1C(=O)O 1.77%, CCC(Sc1ccccc1C(=O)O)C(=O)O (stereo not drawn) 1.42%, CCOC(=O)C1CCN(C(=O)COc2cccc(C)c2)CC1 4.64%, CCCCn1c(N)c(N(CC(C)C)C(=O)CSc2n[nH]c(-c3ccc(C)cc3)n2)c(=O)[nH]c1=O 13%, CCOC(=O)c1sc(NC(=O)c2cc3ccccc3o2)nc1C -6.17%, Cc1ccccc1C(=O)Nc1ccccc1N1CCCCC1 -0.09%, CCC(=O)Nc1ccc(N2CCCCC2)c(C(=O)Nc2ccccc2C)c1 0.82%, CCOC(=O)c1c(C)c(C(=O)Nc2ccccc2)c(C)n1CC 10.4%, Cc1ccc(NC(=S)c2ccc(N(C)C)cc2)cc1 -10.2%, CCCCOC(=O)Nc1ccc(C(N)=O)cc1 12.3%, Cc1ccc(NC(N)=S)cc1 8.99%, CCCCOC(=O)Nc1ccc(C(=O)OC)cc1 6.13%, CCOC(=O)c1c(C)c(C(=O)Nc2ccc3c(c2)OCCO3)c(C)n1CC 0.47%, COC(=O)C1=CN(Cc2ccccc2)C=C(C(=O)OC)C1c1ccc(OC)c(OC)c1 7.64%, Cc1ccc(N(C(=O)CNC(=O)c2ccco2)C(C(=O)NC2CCCCC2)c2ccncc2)c(C)c1 (stereo not drawn) 23.9%, COC(=O)c1c(-c2ccc(F)cc2)csc1NC(=O)C1CCCO1 (stereo not drawn) 12%, COc1ccc(-c2cc(=O)oc3cc(O)ccc23)cc1 7.73%, COc1ccc(-c2cc(=O)oc3c(C)c(O)ccc23)cc1 6.62%, O=C(Nc1cccc2cccnc12)c1ccccc1Cl 1.03%, COc1ccc(N2CSC3=C(C#N)C(c4cc(OC)c(OC)cc4OC)CC(=O)N3C2)c(OC)c1 (stereo not drawn) 61.9%, COc1ccc(OC)c(C2CC(=O)N3CN(c4cccc(Cl)c4C)CSC3=C2C#N)c1 (stereo not drawn) 45.4%, COc1ccc(N2CSC3=C(C#N)C(c4cc(OC)ccc4OC)CC(=O)N3C2)c(OC)c1 (stereo not drawn) 34.1%, CCc1ccccc1N1CSC2=C(C#N)C(c3cc(OC)c(OC)cc3OC)CC(=O)N2C1 (stereo not drawn) 16.6%, COc1cc(C2CC(=O)N3CN(c4ccccc4C)CSC3=C2C#N)cc(OC)c1OC (stereo not drawn) -11.8%, COc1ccc(C2CC(=O)N3CN(c4ccc(C)c(Cl)c4)CSC3=C2C#N)cc1OC (stereo not drawn) 36.9% and 28.8%, CC(C)C[C@H](NC(=O)c1nc[nH]c1C(=O)NCc1ccc(CNC(=O)OC(C)(C)C)cc1)C(=O)OC(C)(C)C 1.84%, CCOc1cc2[nH]c(=O)n(Cc3ccccc3)c(=O)c2cc1OCC 3.82%, Cc1cc(C)c(C#N)c(N)n1 20.5%, COc1ccc(S(=O)(=O)N(CCc2ccccc2)CC(=O)NCCCO)cc1 6.27%, CN(C)S(=O)(=O)c1ccc(C(=O)Nc2ccn(C)n2)cc1 4.29%, CS(=O)(=O)N(CC(=O)N1CCC(C(N)=O)CC1)Cc1ccc(Cl)c(Cl)c1 6.63%, COc1ccccc1Nc1nc(N)nc(CN2CCN(Cc3ccc4c(c3)OCO4)CC2)n1 11.3%, CC(SCC(=O)NC12CC3CC(CC(C3)C1)C2)C(=O)O (stereo not drawn) 9.37%, Cc1ccc(-c2cc(C(F)(F)F)n3ncc(C(=O)N4CCN(C)CC4)c3n2)cc1 -2.21%, CC(/C=C1\SC(=S)N(C(C(=O)O)C(C)C)C1=O)=C\c1ccccc1 (stereo not drawn) 15.2%, CC(=C\c1ccccc1)/C=C1/SC(=S)N(C(C(=O)O)C(C)C)C1=O (stereo not drawn) 18.4%, O=C(O)CC(C(=O)O)N1C(=O)/C(=C/C=C/c2ccco2)SC1=S (stereo not drawn) 53.1%, O=C(O)C(Cc1ccccc1)N1C(=O)/C(=C/c2ccccc2)SC1=S (stereo not drawn) 16%, CCc1ccc2c(CN3CCOCC3)cc(=O)oc2c1 3.81%, COc1ccc(NC(=O)c2cc(-c3ccccc3)on2)cc1OC 6.07%, Cn1c(Oc2ccc(Cl)c3cccnc23)nc2c1c(=O)n(Cc1ccccc1Cl)c(=O)n2C 5.38%, CCCC(C(=O)NC1CCCC1)N(CCN(CC)CC)C(=O)c1snc(C(N)=O)c1N (stereo not drawn) 7.08%, CC1CCCN(S(=O)(=O)c2ccc(NC(=O)CNC3CCCC3)cc2)C1 (stereo not drawn) 4.39%, CCc1noc(C)c1C(=O)Nc1ccc(S(=O)(=O)N2CCCC(C)C2)cc1 (stereo not drawn) 10%, CCS(=O)(=O)c1ncc(Cl)c(C(=O)Nc2ccc(C)cc2)n1 7.02%, CC1CCN(S(=O)(=O)c2ccc(NC(=O)c3ccncc3)cc2)CC1 7.49%, CCC1CCCCN1S(=O)(=O)c1ccc(NC(=O)c2ccncc2)cc1 (stereo not drawn) -1.25%, CCC1CCCCN1S(=O)(=O)c1ccc(NC(=O)c2cccnc2)cc1 (stereo not drawn) 16.2%, Cc1ccc(S(=O)(=O)n2nccc2-c2c(-c3ccc(Cl)cc3)noc2C)cc1 6.88%, O=C(O)c1ccc(NC(CSCc2ccc(F)cc2)C(=O)O)c([N+](=O)[O-])c1 (stereo not drawn) -4.05%, O=C(c1cc2ccccc2o1)N1CCC(N2CCC(C(=O)N3CCCC3)CC2)CC1 5.34%, COc1ccc(/C=C2\SC(=S)N(NS(=O)(=O)c3ccccc3)C2=O)c(OC)c1 11.9%, O=S(=O)(NCC1CCCO1)c1ccc(Cl)cc1 (stereo not drawn) 1.99%, O=C(c1cc([N+](=O)[O-])ccc1N1CCCC1)N1CCCCC1 1.67%, Cc1cc(-n2c(C)cc(C(=O)CN3C(=O)NC4(CCCCCC4)C3=O)c2C)no1 -2.03%, CC1(C)CC(=O)C(C=Nc2ccccc2)=C(O)C1 -6.01%, O=C1CCCC(O)=C1C=Nc1cccc(C(F)(F)F)c1 2.45%, COc1ccc(N=CC2=C(O)CCCC2=O)cc1 18.6%, Oc1c(C=Nc2ccccc2)sc2ccccc12 21.4%, O=C1CC(c2ccccc2)CC(O)=C1C=Nc1ccc(O)cc1 (stereo not drawn) 30.3%, CC1(C)CC(=O)C(C=Nc2ccc(N)cc2)=C(O)C1 28.8%, CCOC(=O)c1cnc(-n2nc(C)cc2C)nc1NCc1ccc2c(c1)OCO2 17.1%, Cc1ccc(C)c(NC(=O)c2cc(-c3ccccc3O)n[nH]2)c1 3.34%, O=C(NC1CCCC1)C1CCN(C(=O)NCc2ccccc2)CC1 8.69%, CC(=O)c1cc2c(cc1N(C(=O)c1ccco1)C(C(=O)NC1CCCC1)c1ccccc1F)OCO2 (stereo not drawn) 1.47%, C/C(=N\NC(=O)c1cc(C)[nH]n1)c1ccc(-c2ccccc2)cc1 5.47%, CC(C(=O)NC1CCCCC1)N1C(=O)C2C3C=CC(C3)C2C1=O (stereo not drawn) 3.95%, N#CC(C#N)=C1C=CC=CN1/C(=C\c1ccccc1)C(=O)c1cccs1 4.44%, N#CC(C#N)=C1C=CC=CN1/C(=C\c1ccco1)C(=O)c1ccc(-c2ccccc2)cc1 28.2%, COCCN(CCOC)S(=O)(=O)c1ccc(C(=O)NC2CCN(Cc3ccccc3)CC2)cc1 4.79%, CCOC(=O)N1CCN(Cc2cccs2)CC1 5.2%, O=C(O)[C@@H](O)[C@H](O)C(=O)O 16.5%, O=C(O)[C@H](O)[C@@H](O)C(=O)O 3.59%, Cc1c(O)ccc2c(=O)c(-c3nncn3-c3ccccc3)coc12 2.48%, CSc1ccc(-c2nc(O)c3cnccn23)cc1 27.6%, COC(=O)c1ccc(-c2nc(O)c3cnccn23)cc1 4.33%, O=C(NNC(=O)c1ccc(O)cc1O)c1ccc(-c2ccccc2)cc1 3.4%, CC1CCCN(C(=S)Nc2ccc(Nc3ccccc3)cc2)C1 (stereo not drawn) 14.1%, OCC1CCCN(C(=S)Nc2ccc(Oc3ccccc3)cc2)C1 (stereo not drawn) 5.94%, CC(C)Sc1nc2c(c(=O)n(C)c(=O)n2C)n1Cc1ccc(Cl)cc1 3.02%, CN1CCN(c2nc3c(c(=O)n(C)c(=O)n3C)n2Cc2ccc(Cl)cc2)CC1 3.78%
